Measured values: PubChem BioAssay AID1159580 (chemical genetic matrix, 2015)
About 2,000 (36%) of roughly 5,500 compounds were called active. About 18% were inconclusive and are not listed. Rule as the data show it: active = normalized growth mostly below about 0.91 (no sharp cut-off); inconclusive = no clear call, values can overlap the other calls; inactive = mostly above about 0.92. This is one part of the list.

Experiment: chemical genetic growth profiling, strain panel (AID 1159580);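 also: tested at 20 µM; growth read once vehicle control cultures reached saturation at 30 °C; 1 = growth at the plate median or of vehicle wells; lower values mean less growth of the strain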
Details: growth OD

Measured: normalized growth

COc1ccc2c(=O)cc(-c3ccccc3OC)oc2c1
active: S. cerevisiae deletion strains, locus YAL013W, strain DEP1, stronger effect = lower value 0.743 | S. cerevisiae deletion strains, locus YBR021W, strain FUR4, stronger effect = lower value 0.797 | S. cerevisiae deletion strains, locus YDL192W, strain arf1, stronger effect = lower value 0.763 | S. cerevisiae deletion strains, locus YDR101C, strain arx1, stronger effect = lower value 0.883 | S. cerevisiae deletion strains, locus YDR318W, strain mcm21, stronger effect = lower value 0.866 | S. cerevisiae deletion strains, locus YDR502C, strain sam2, stronger effect = lower value 0.85 | S. cerevisiae deletion strains, locus YER155C, strain BEM2, stronger effect = lower value 0.869 | S. cerevisiae deletion strains, locus YGL086W, strain mad1, stronger effect = lower value 0.833 | S. cerevisiae deletion strains, locus YGL248W, strain PDE1, stronger effect = lower value 0.825 | S. cerevisiae deletion strains, locus YGR078C, strain PAC10, stronger effect = lower value 0.509 | S. cerevisiae deletion strains, locus YGR135W, strain pre9, stronger effect = lower value 0.812 | S. cerevisiae deletion strains, locus YGR252W, strain gcn5, stronger effect = lower value 0.716 | S. cerevisiae deletion strains, locus YHR030C, strain SLT2, stronger effect = lower value 0.539 | S. cerevisiae deletion strains, locus YHR129C, strain ARP1, stronger effect = lower value 0.849 | S. cerevisiae deletion strains, locus YHR200W, strain rpn10, stronger effect = lower value 0.895 | S. cerevisiae deletion strains, locus YIL066C, strain RNR3, stronger effect = lower value 0.819 | S. cerevisiae deletion strains, locus YIR030C, strain dcg1, stronger effect = lower value 0.905 | S. cerevisiae deletion strains, locus YJL095W, strain BCK1, stronger effect = lower value 0.437 | S. cerevisiae deletion strains, locus YJR043C, strain POL32, stronger effect = lower value 0.778 | S. cerevisiae deletion strains, locus YKR001C, strain vps1, stronger effect = lower value 0.709 | S. cerevisiae deletion strains, locus YLR039C, strain RIC1, stronger effect = lower value 0.642 | S. cerevisiae deletion strains, locus YLR268W, strain sec22, stronger effect = lower value 0.767 | S. cerevisiae deletion strains, locus YLR330W, strain CHS5, stronger effect = lower value 0.629 | S. cerevisiae deletion strains, locus YLR342W, strain FKS1 (second series), stronger effect = lower value 0.716 | S. cerevisiae deletion strains, locus YLR371W, strain rom2, stronger effect = lower value 0.728 | S. cerevisiae deletion strains, locus YLR418C, strain cdc73, stronger effect = lower value 0.468 | S. cerevisiae deletion strains, locus YML032C, strain rad52, stronger effect = lower value 0.879 | S. cerevisiae deletion strains, locus YMR223W, strain ubp8, stronger effect = lower value 0.831 | S. cerevisiae deletion strains, locus YMR307W, strain GAS1, stronger effect = lower value 0.49 | S. cerevisiae deletion strains, locus YNL128W, strain TEP1, stronger effect = lower value 0.708 | S. cerevisiae deletion strains, locus YNL233W, strain BNI4, stronger effect = lower value 0.632 | S. cerevisiae deletion strains, locus YNL307C, strain MCK1, stronger effect = lower value 0.526 | S. cerevisiae deletion strains, locus YNR052C, strain pop2, stronger effect = lower value 0.914 | S. cerevisiae deletion strains, locus YOL006C, strain TOP1, stronger effect = lower value 0.484 | S. cerevisiae deletion strains, locus YOL147C, strain pex11, stronger effect = lower value 0.874 | S. cerevisiae deletion strains, locus YOR144C, strain elg1, stronger effect = lower value 0.916 | S. cerevisiae deletion strains, locus YOR184W, strain ser1, stronger effect = lower value 0.671 | S. cerevisiae deletion strains, locus YPL241C, strain CIN2, stronger effect = lower value 0.918 | S. cerevisiae deletion strains, locus YPR163C, strain tif3, stronger effect = lower value 0.748 | S. cerevisiae deletion strains, locus YPR167C, strain met16, stronger effect = lower value 0.902 | S. cerevisiae deletion strains, strain wtn01, stronger effect = lower value 0.802 | S. cerevisiae strains, strain wild type, stronger effect = lower value 0.589
inactive: S. cerevisiae deletion strains, locus YBR229C, strain ROT2, stronger effect = lower value 0.97 | S. cerevisiae deletion strains, locus YCL029C, strain bik1, stronger effect = lower value 0.946 | S. cerevisiae deletion strains, locus YDL035C, strain GPR1, stronger effect = lower value 0.865 | S. cerevisiae deletion strains, locus YDL074C, strain BRE1, stronger effect = lower value 0.81 | S. cerevisiae deletion strains, locus YDL101C, strain DUN1, stronger effect = lower value 0.933 | S. cerevisiae deletion strains, locus YDL185W, strain tfp1, stronger effect = lower value 0.948 | S. cerevisiae deletion strains, locus YDR162C, strain NBP2, stronger effect = lower value 0.843 | S. cerevisiae deletion strains, locus YDR388W, stronger effect = lower value 0.934 | S. cerevisiae deletion strains, locus YER110C, stronger effect = lower value 0.939 | S. cerevisiae deletion strains, locus YGL078C, strain dbp3, stronger effect = lower value 0.934 | S. cerevisiae deletion strains, locus YHR079C, strain IRE1 (second series), stronger effect = lower value 0.941 | S. cerevisiae deletion strains, locus YHR094C, strain hxt1, stronger effect = lower value 0.961 | S. cerevisiae deletion strains, locus YIL073C, strain SPO22, stronger effect = lower value 0.806 | S. cerevisiae deletion strains, locus YIL125W, strain kgd1, stronger effect = lower value 0.938 | S. cerevisiae deletion strains, locus YJL134W, strain LCB3, stronger effect = lower value 0.985 | S. cerevisiae deletion strains, locus YJL168C, strain set2, stronger effect = lower value 0.941 | S. cerevisiae deletion strains, locus YJL187C, strain SWE1 (second series), stronger effect = lower value 0.918 | S. cerevisiae deletion strains, locus YKL009W, strain mrt4, stronger effect = lower value 0.947 | S. cerevisiae deletion strains, locus YKL068W, stronger effect = lower value 0.963 | S. cerevisiae deletion strains, locus YKL085W, strain MDH1 (second series), stronger effect = lower value 0.97 | S. cerevisiae deletion strains, locus YKL085W, strain MDH1, stronger effect = lower value 0.97 | S. cerevisiae deletion strains, locus YLR058C, strain SHM2, stronger effect = lower value 0.949 | S. cerevisiae deletion strains, locus YLR102C, strain apc9, stronger effect = lower value 0.95 | S. cerevisiae deletion strains, locus YLR262C, strain YPT6, stronger effect = lower value 0.65 | S. cerevisiae deletion strains, locus YML016C, strain PPZ1, stronger effect = lower value 0.974 | S. cerevisiae deletion strains, locus YML124C, strain tub3, stronger effect = lower value 0.94 | S. cerevisiae deletion strains, locus YMR078C, strain ctf18, stronger effect = lower value 0.916 | S. cerevisiae deletion strains, locus YNL067W, strain RPL9B, stronger effect = lower value 0.923 | S. cerevisiae deletion strains, locus YNL250W, strain rad50, stronger effect = lower value 0.984 | S. cerevisiae deletion strains, locus YNL271C, strain bni1, stronger effect = lower value 0.939 | S. cerevisiae deletion strains, locus YNL298W, strain CLA4, stronger effect = lower value 0.912 | S. cerevisiae deletion strains, locus YNL322C, strain KRE1, stronger effect = lower value 0.969 | S. cerevisiae deletion strains, locus YOL012C, strain htz1 0.811 | S. cerevisiae deletion strains, locus YOR061W, strain CKA2, stronger effect = lower value 0.976 | S. cerevisiae deletion strains, locus YOR069W, strain VPS5, stronger effect = lower value 0.957 | S. cerevisiae deletion strains, locus YOR136W, strain idh2, stronger effect = lower value 0.931 | S. cerevisiae deletion strains, locus YOR316C, strain cot1, stronger effect = lower value 0.958 | S. cerevisiae deletion strains, locus YPR119W, strain clb2, stronger effect = lower value 0.941 | S. cerevisiae deletion strains, locus YPR141C, strain kar3, stronger effect = lower value 0.96
